Source: PubChem BioAssay AID1159580 (chemical genetic matrix, 2015)
Among all 5,500 compounds or so, about 2,000 (36%) were called active. Roughly 18% stayed inconclusive and do not appear here. Some of the results follow. Unmarked numbers belong to inactive results. No stated cut-off is given here; in the data, active means normalized growth mostly below about 0.91 (no sharp cut-off); inconclusive means no clear call, values can overlap the other calls; inactive means mostly above about 0.92.

Assay: chemical genetic growth profiling, strain panel (AID 1159580);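 further: tested at 20 µM; growth read once vehicle control cultures reached saturation at 30 °C; 1 = growth at the plate median or of vehicle wells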
Conditions: growth OD
[1] = S. cerevisiae deletion strains, locus YAL013W, strain DEP1, stronger effect = lower value
[2] = S. cerevisiae deletion strains, locus YBR229C, strain ROT2, stronger effect = lower value
[3] = S. cerevisiae deletion strains, locus YDL101C, strain DUN1, stronger effect = lower value
[4] = S. cerevisiae deletion strains, locus YDR150W, strain NUM1, stronger effect = lower value
[5] = S. cerevisiae deletion strains, locus YEL061C, strain CIN8, stronger effect = lower value
[6] = S. cerevisiae deletion strains, locus YGR078C, strain PAC10, stronger effect = lower value
[7] = S. cerevisiae deletion strains, locus YHR030C, strain SLT2, stronger effect = lower value
[8] = S. cerevisiae deletion strains, locus YHR087W, strain rtc3, stronger effect = lower value
[9] = S. cerevisiae deletion strains, locus YJR043C, strain POL32, stronger effect = lower value
[10] = S. cerevisiae deletion strains, locus YJR075W, strain HOC1, stronger effect = lower value
[11] = S. cerevisiae deletion strains, locus YLR039C, strain RIC1, stronger effect = lower value
[12] = S. cerevisiae deletion strains, locus YLR058C, strain SHM2 (second series), stronger effect = lower value
[13] = S. cerevisiae deletion strains, locus YLR085C, strain ARP6, stronger effect = lower value
[14] = S. cerevisiae deletion strains, locus YLR262C, strain YPT6, stronger effect = lower value
[15] = S. cerevisiae deletion strains, locus YML094W, strain GIM5, stronger effect = lower value
[16] = S. cerevisiae deletion strains, locus YMR219W, strain ESC1, stronger effect = lower value
[17] = S. cerevisiae deletion strains, locus YMR263W, strain SAP30, stronger effect = lower value
[18] = S. cerevisiae deletion strains, locus YNL153C, strain GIM3, stronger effect = lower value
[19] = S. cerevisiae deletion strains, locus YNL298W, strain CLA4 (second series), stronger effect = lower value
[20] = S. cerevisiae deletion strains, locus YNL322C, strain KRE1, stronger effect = lower value
[21] = S. cerevisiae deletion strains, locus YNR030W, strain Alg12, stronger effect = lower value
[22] = S. cerevisiae deletion strains, locus YPL055C, strain LGE1, stronger effect = lower value
[23] = S. cerevisiae deletion strains, locus YPL241C, strain CIN2, stronger effect = lower value
[24] = S. cerevisiae deletion strains, locus YPR135W, strain CTF4, stronger effect = lower value

COC(=O)c1ccsc1N
normalized growth [1]: 0.988
normalized growth [2]: 1
normalized growth [3]: 1.01
normalized growth [4]: 1.07
normalized growth [5]: 0.985
normalized growth [6]: 1
normalized growth (S. cerevisiae deletion strains, locus YGR229C, strain SMI1, stronger effect = lower value): 0.981
normalized growth [7]: 1.09
normalized growth [8]: 0.995
normalized growth [9]: 1.02
normalized growth [10]: 1.01
normalized growth (S. cerevisiae deletion strains, locus YKL190W, strain CNB1, stronger effect = lower value): 0.99
normalized growth [11]: 1
normalized growth [12]: 0.983
normalized growth [13]: 0.94
normalized growth [14]: 1.14
normalized growth [15]: 0.97
normalized growth [16]: 0.993
normalized growth [17]: 1.02
normalized growth [18]: 1
normalized growth [19]: 0.963
normalized growth [20]: 0.992
normalized growth [21]: 0.976
normalized growth [22]: 0.986
normalized growth [23]: 0.958
normalized growth [24]: 1.11

COC(=O)c1cscc1Sc1ccc(Cl)cc1
normalized growth [1]: 0.948
normalized growth [2]: 0.953
normalized growth (S. cerevisiae deletion strains, locus YCL061C, strain MRC1, stronger effect = lower value): 0.978
normalized growth [3]: 0.961
normalized growth (S. cerevisiae deletion strains, locus YDL134C, strain PPH21, stronger effect = lower value): 0.82 (active)
normalized growth [4]: 0.983
normalized growth [5]: 0.931
normalized growth [6]: 0.956
normalized growth [7]: 0.319 (active)
normalized growth [8]: 0.944
normalized growth (S. cerevisiae deletion strains, locus YJL187C, strain SWE1, stronger effect = lower value): 0.995
normalized growth [9]: 0.987
normalized growth [10]: 0.943
normalized growth [11]: 0.747 (active)
normalized growth [12]: 0.955
normalized growth [13]: 0.664 (active)
normalized growth [14]: 0.771 (active)
normalized growth [15]: 0.914
normalized growth [16]: 0.96
normalized growth [17]: 0.989
normalized growth [18]: 0.968
normalized growth [19]: 0.916
normalized growth [20]: 0.939 (active)
normalized growth [21]: 0.848 (active)
normalized growth [22]: 0.998
normalized growth [23]: 0.845 (active)
normalized growth [24]: 0.565 (active)
normalized growth (S. cerevisiae strains, strain wild type, stronger effect = lower value): 0.949
